Results reported in PubChem BioAssay (NCI).
Compounds without any hit were thinned out: in the full panel of roughly 83,000, 20% have a hit.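 A percent growth of 40 corresponds to 60% growth inhibition; 0 means no net growth; -100 means all cells died. Active threshold: below 10.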 Values without a mark were called inactive. Active and inactive are the calls of the source.

tested on: HOP-92 NSCLC; test: NCI-60 one-dose screen, 48 h (100 = growth as untreated, 0 = no growth, -100 = all killed); settings: 10 µM

| Structure (SMILES) | growth |
| --- | --- |
| CNC(=S)Sc1ccc([N+](=O)[O-])cc1[N+](=O)[O-] | 23.6% |
| O=C(CCc1ccccc1)N1CCN(C(=O)CCc2ccccc2)CC1 | 84.1% |
| Cn1cnc([N+](=O)[O-])c1/C=C1\Oc2ccc(Cl)cc2C1=O | 94% |
| NC1CCC(Nc2nc(NCc3ccc(-c4ccco4)nc3)c3ncn(C4CCCC4)c3n2)CC1 (stereo unspecified) | -16.3% (active) |
| CCCCCN(CCCCC)C(C)C(O)c1ccc2cc(Cl)c3ccccc3c2c1 (stereo unspecified) | 55.9% |
| O=C(NNC(=O)c1ccncc1)Nc1ccc([N+](=O)[O-])cc1 | 103% |
| CC1(C)CNC(=O)N1 | 87% |
| O=C(N/N=C/c1ccccc1O)c1ccccc1 | 7.78% (active) |
| CCn1nc(-c2ccccn2)c2cccnc2c1=S | 73.4% |
| CCN(CC)CCn1c(=N)n(CC(O)c2ccc(Cl)c(Cl)c2)c2ccccc21 (stereo unspecified) | 58.1% |
| O=C(O)c1ccc(CNc2ccc(C(=O)CCl)cc2)cc1 | 77.4% |
| COc1cc(CSc2nc3ccc(C)cc3c(=O)n2Cc2ccccc2)cc(OC)c1OC | 56.6% |
| COc1cc(C(c2c[nH]c3ccccc23)N2CCCC2)ccc1OCc1ccccc1 (stereo unspecified) | 12.7% |
| Cn1c([N+](=O)[O-])cnc1C=C1C(=O)c2ccccc2C1=O | 20.4% |
| [O-]c1c[n+](-c2ccc(Cl)cc2)no1 | 83.8% |
| O=C1CC[C@@H](C(=O)N[C@H]2CSSC[C@@H](C(=O)NCCc3ccccc3)NC(=O)[C@H](Cc3ccccc3)NC(=O)[C@@H]3CCCN3C(=O)[C@@H]3CCCN3C2=O)N1 | 94.6% |
| COc1cc(C2C(C#N)=C(c3c[nH]c4ccccc34)Nc3nc(N)[nH]c(=O)c32)cc(OC)c1OC (stereo unspecified) | 47.8% |
| COc1cc(C(=O)n2nc(N)c3c(C)cc(C)nc32)cc(OC)c1OC | 93.5% |
| N#CN1CC[C@H](C(=O)Nc2ncc(-c3ccccc3)s2)C1 | 0.798% (active) |

| Structure (SMILES) | growth |
| --- | --- |
| COC(=O)[C@]12CC[C@@H](C)[C@H](C)[C@@H]1C1=CC[C@@H]3[C@@]4(C)C[C@@H](O)[C@H](O)[C@@](C)(CO)[C@@H]4[C@H](O)C[C@@]3(C)[C@]1(C)CC2 | -56% (active) |
| O=C1/C(=C/c2ccc(O)cc2)Oc2ccc(Cl)cc21 | 67.1% |
| COc1ccc(/C=C2\CCC3C(CCCC34OCCO4)C2=O)cc1 (stereo unspecified) | 92.3% |
| Cc1ccc2c3c(cccc13)-c1ccccc1C2=O | 108% |
| COc1ccc(C(=O)/C=C/c2cc(-c3ccc4c(c3)OCO4)n[nH]2)cc1OC | 55.7% |
| N=C(N)c1ccc(-c2ccc(-c3ccccc3)s2)cc1F | -83.7% (active) |
| CN(C)c1ccc2c(c1)OC(N)=C(C#N)C2c1ccc2c(c1)CCCN2C (stereo unspecified) | 47.1% |
| CCOC(=O)c1c(C(F)(F)F)n([O-])c2ccc(OC)cc2[n+]1=O | -34.7% (active) |
| CNC(=O)c1cc(Oc2ccc(NC(=O)Nc3ccc(Cl)c(OC4CCCCC4)c3)c(F)c2)ccn1 | 36% |
| COC(=O)[C@]12CC[C@@H](C)[C@H](C)[C@@H]1C1=CC[C@@H]3[C@@]4(C)CC(=O)[C@H](O)[C@@]5(C)COC(=C45)C[C@@]3(C)[C@]1(C)CC2 | -83.2% (active) |
| O=[N+]([O-])c1ccc(-c2nc(Cl)c3c(n2)CCCC3)o1 | 85.2% |
| C/C(=N\NC(N)=S)C(C)(C)O | 88.1% |
| FC(F)(F)c1ccc(-c2ncc(-c3ccc(C(F)(F)F)cc3)c(NCc3cc(C(F)(F)F)cc(C(F)(F)F)c3)n2)cc1 | -6.55% (active) |
| Oc1[nH]c2ccccc2c1/C=c1/cc2c(c(-c3ccc(C(F)(F)F)cc3)n1)=Nc1ccccc1-2 | 20.7% |
| Cc1ccc(C(=O)O)c(N)c1C | 98.8% |
| CC(=O)n1nc(C(=O)OC(C)(C)C)c2cc(F)c(F)cc21 | 83% |
| COc1cc(N=C2C(=O)N(Cc3ccccc3)c3ccccc32)cc(OC)c1OC | 35.6% |
| NC(N)=NS(=O)(=O)c1ccc(Nc2ccc3nnc(-c4ccncc4)n3n2)cc1 | 107% |
| CC(=O)c1ccc(NCn2nc(-c3ccc(Cl)cc3)oc2=S)cc1 | 104% |

tested on: NCI-H522 lung; test: as above; settings: 10 µM

| Structure (SMILES) | growth |
| --- | --- |
| CNC(=S)Sc1ccc([N+](=O)[O-])cc1[N+](=O)[O-] | -57.7% (active) |
| O=C(CCc1ccccc1)N1CCN(C(=O)CCc2ccccc2)CC1 | 98.3% |
| Cn1cnc([N+](=O)[O-])c1/C=C1\Oc2ccc(Cl)cc2C1=O | 52.8% |
| NC1CCC(Nc2nc(NCc3ccc(-c4ccco4)nc3)c3ncn(C4CCCC4)c3n2)CC1 (stereo unspecified) | -70.6% (active) |
| CCCCCN(CCCCC)C(C)C(O)c1ccc2cc(Cl)c3ccccc3c2c1 (stereo unspecified) | 90% |
| O=C(NNC(=O)c1ccncc1)Nc1ccc([N+](=O)[O-])cc1 | 88.5% |
| CC1(C)CNC(=O)N1 | 83.9% |
| O=C(N/N=C/c1ccccc1O)c1ccccc1 | -4.7% (active) |
| CCn1nc(-c2ccccn2)c2cccnc2c1=S | 70.5% |
| CCN(CC)CCn1c(=N)n(CC(O)c2ccc(Cl)c(Cl)c2)c2ccccc21 (stereo unspecified) | 45% |
| O=C(O)c1ccc(CNc2ccc(C(=O)CCl)cc2)cc1 | -41.9% (active) |
| COc1cc(CSc2nc3ccc(C)cc3c(=O)n2Cc2ccccc2)cc(OC)c1OC | -14.5% (active) |
| COc1cc(C(c2c[nH]c3ccccc23)N2CCCC2)ccc1OCc1ccccc1 (stereo unspecified) | 71.1% |
| Cn1c([N+](=O)[O-])cnc1C=C1C(=O)c2ccccc2C1=O | 3.27% (active) |
| [O-]c1c[n+](-c2ccc(Cl)cc2)no1 | 122% |
| O=C1CC[C@@H](C(=O)N[C@H]2CSSC[C@@H](C(=O)NCCc3ccccc3)NC(=O)[C@H](Cc3ccccc3)NC(=O)[C@@H]3CCCN3C(=O)[C@@H]3CCCN3C2=O)N1 | 96.2% |
| COc1cc(C2C(C#N)=C(c3c[nH]c4ccccc34)Nc3nc(N)[nH]c(=O)c32)cc(OC)c1OC (stereo unspecified) | -11.7% (active) |
| COc1cc(C(=O)n2nc(N)c3c(C)cc(C)nc32)cc(OC)c1OC | 41% |
| N#CN1CC[C@H](C(=O)Nc2ncc(-c3ccccc3)s2)C1 | -35.6% (active) |

| Structure (SMILES) | growth |
| --- | --- |
| COC(=O)[C@]12CC[C@@H](C)[C@H](C)[C@@H]1C1=CC[C@@H]3[C@@]4(C)C[C@@H](O)[C@H](O)[C@@](C)(CO)[C@@H]4[C@H](O)C[C@@]3(C)[C@]1(C)CC2 | -78.9% (active) |
| O=C1/C(=C/c2ccc(O)cc2)Oc2ccc(Cl)cc21 | -65% (active) |
| COc1ccc(/C=C2\CCC3C(CCCC34OCCO4)C2=O)cc1 (stereo unspecified) | -1.7% (active) |
| Cc1ccc2c3c(cccc13)-c1ccccc1C2=O | 67.1% |
| COc1ccc(C(=O)/C=C/c2cc(-c3ccc4c(c3)OCO4)n[nH]2)cc1OC | 19.4% |
| N=C(N)c1ccc(-c2ccc(-c3ccccc3)s2)cc1F | -75.2% (active) |
| CN(C)c1ccc2c(c1)OC(N)=C(C#N)C2c1ccc2c(c1)CCCN2C (stereo unspecified) | -26.4% (active) |
| CCOC(=O)c1c(C(F)(F)F)n([O-])c2ccc(OC)cc2[n+]1=O | -25.9% (active) |
| CNC(=O)c1cc(Oc2ccc(NC(=O)Nc3ccc(Cl)c(OC4CCCCC4)c3)c(F)c2)ccn1 | 9.84% (active) |
| COC(=O)[C@]12CC[C@@H](C)[C@H](C)[C@@H]1C1=CC[C@@H]3[C@@]4(C)CC(=O)[C@H](O)[C@@]5(C)COC(=C45)C[C@@]3(C)[C@]1(C)CC2 | -76.3% (active) |
| O=[N+]([O-])c1ccc(-c2nc(Cl)c3c(n2)CCCC3)o1 | -41.3% (active) |
| C/C(=N\NC(N)=S)C(C)(C)O | 109% |
| FC(F)(F)c1ccc(-c2ncc(-c3ccc(C(F)(F)F)cc3)c(NCc3cc(C(F)(F)F)cc(C(F)(F)F)c3)n2)cc1 | 43.3% |
| Oc1[nH]c2ccccc2c1/C=c1/cc2c(c(-c3ccc(C(F)(F)F)cc3)n1)=Nc1ccccc1-2 | 33.5% |
| Cc1ccc(C(=O)O)c(N)c1C | 87.3% |
| CC(=O)n1nc(C(=O)OC(C)(C)C)c2cc(F)c(F)cc21 | 83.2% |
| COc1cc(N=C2C(=O)N(Cc3ccccc3)c3ccccc32)cc(OC)c1OC | 75% |
| NC(N)=NS(=O)(=O)c1ccc(Nc2ccc3nnc(-c4ccncc4)n3n2)cc1 | -57.2% (active) |
| CC(=O)c1ccc(NCn2nc(-c3ccc(Cl)cc3)oc2=S)cc1 | 92% |
